Laboratory results from ChEMBL document CHEMBL3988442, “University of Dundee, Small-Polar-MMV Screening Library” (2021).
Screen size: about 53,000 compounds; about 900 (1.7%) showed an effect of 50% or more. The full list was thinned out, with strong results kept by preference.

The molecules below were run on Mycobacterium tuberculosis (assay: Cornell - Phenotypic assay to identify agents that inhibit growth of Mycobacterium tuberculosis). Conditions: 10 mM as filed; unlikely as a test dose.
Format: functional
Parameters: scale not given: direction of the effect not stated beside the values
In the case of `CC(C)CNC(=O)c1cc2c(s1)CCN2S(C)(=O)=O`, the “Percent Effect” value is reported as -19.48%. In the case of `OCc1ccc(CN(CCCn2ccnc2)Cc2cccnc2)o1`, the “Percent Effect” value is reported as 33.2%. `Cc1ccc2nnc(C(=O)NCC3CCCC3)nc2c1` was tested, and the “Percent Effect” value was 99.7%. For `CCCc1cc(=O)[nH]c(-c2cccc(CN3CCCCCC3)c2)n1`, the “Percent Effect” value was 11.6%. For `Cc1csc(N2CCN(Cc3cccnc3)CC2C)n1` (centres undefined), the “Percent Effect” value was 17.54%. `CN(C)C(=O)CN1C(=O)CCC12CCN(Cc1ccc(F)cc1)CC2.O=C(O)C(F)(F)F` was tested, and the “Percent Effect” value was 13.62%. In the case of `COc1cc(CNCc2c(C)nn(C)c2N(C)C)ccn1`, the “Percent Effect” value is reported as 97.38%. For `CCOc1cccc2c1OCC(C(=O)NS(=O)(=O)c1ccc(Cl)s1)=C2`, the “Percent Effect” value was 9.699%. In the case of `Cc1cccc(SC2CCN(C(=O)CCCS(N)(=O)=O)CC2)c1`, the “Percent Effect” value is reported as 37.58%. `Cc1cc(N2CCC(O)(CN(C)C(=O)CCN)CC2)c2cnccc2n1` was tested, and the “Percent Effect” value was 43.24%. In the case of `CN1CCOC(c2cncc(CCC(=O)N(C)C)n2)C1` (centres undefined), the “Percent Effect” value is reported as -44.27%. `COC(=O)C(C)NC(=O)CSCc1nc(O)c2cc(C(C)C)sc2n1` (centres undefined) was tested, and the “Percent Effect” value was 10.11%. With `CC(c1ccc(F)cc1F)N1CCN(CCC(=O)NC(N)=O)CC1` (centres undefined) the “Percent Effect” value was -2.983%. For `COC(=O)[C@@H](NC(=O)c1snnc1-c1ccc(OC)cc1)C(C)C`, the “Percent Effect” value was 58.81%. For `Cn1cc(CN2CCCCC2c2ccc(-c3cccc(Cl)c3)nc2)cn1` (centres undefined), the “Percent Effect” value was 30.06%. `CC(c1nnc(-c2ccccc2)o1)N1CCc2cncnc2C1` (centres undefined) was tested, and the “Percent Effect” value was -7.255%. With `CC(C)CC(=O)Nc1ccc(Oc2ccsc2C(=O)O)cc1` the “Percent Effect” value was 38.91%. In the case of `C[S+]([O-])c1nncn1CC(=O)c1ccc(Cl)c(Cl)c1` (centres undefined), the “Percent Effect” value is reported as 51.67%. For `COc1cc(F)c(S(=O)(=O)Nc2cnc(O)cc2C)cc1OC`, the “Percent Effect” value was 3.766%. With `Fc1ccc(NCc2ncc[nH]2)cc1Br` the “Percent Effect” value was 55.27%. For `C[C@@H]1CN(C(=O)c2cc(COc3ccc4c(c3)OCO4)[nH]n2)C[C@H](C)O1`, the “Percent Effect” value was 3.14%. For `Cn1ccnc1CNC1CCCOc2c1ccc1ccccc21` (centres undefined), the “Percent Effect” value was 21.15%. In the case of `COc1cccc([C@@H]2N[C@H](c3nccs3)Cc3ccsc32)c1OC`, the “Percent Effect” value is reported as 50.54%. In the case of `Cn1nc(CNC(=O)C2CC2)cc1C1CC1`, the “Percent Effect” value is reported as 29.19%. `CN(CCCc1cnn(C)c1)Cc1cc2n(n1)CCCN(C)C2` was tested, and the “Percent Effect” value was 2.304%. `CC(C)n1ccc(-c2cc(C(=O)NC3CC3)c3ccccn23)n1` was tested, and the “Percent Effect” value was -20.13%. `Cc1cccc(CS(=O)(=O)NCc2nn(C)c3c2CCCC3)c1` was tested, and the “Percent Effect” value was 18.68%. For `COCCNC(=O)CSCc1nc(O)c2cc(C(C)C)sc2n1`, the “Percent Effect” value was -18.87%. For `OCCN1CCN(Cc2cc(Cl)cc3cccnc23)CC1`, the “Percent Effect” value was -20.78%. In the case of `CN(C)c1nc2c(c(N3CCc4ccccc4C3)n1)CCNC2`, the “Percent Effect” value is reported as 60.07%. `Cn1ncc2c(NCC3CCCN3c3cccnn3)ncnc21` (centres undefined) was tested, and the “Percent Effect” value was 19.68%. For `Cc1ccc(-n2cnnn2)cc1NCC(=O)Nc1cc(F)ccc1F`, the “Percent Effect” value was 11.17%. For `CNc1nc(CS(=O)(=O)c2ccccc2)cs1`, the “Percent Effect” value was 106.2%. In the case of `COc1ccc(OCc2cc(C(=O)N3CC=CC3)n[nH]2)c(Cl)c1`, the “Percent Effect” value is reported as 40.41%.
